# In all, about 190,000 compounds went through this assay and about 1,300 (0.68%) were called active. What follows is part of a selection rich in actives, with near analogues and random picks from the rest. A number with no mark means an inactive call. Rule as the data show it: active = inhibition above about 50%; inactive = the rest.
# Target: Mannose-6-phosphate isomerase (Homo sapiens) (UniProt P34949)
# Test: human PMI inhibitors, high substrate, primary screen, biochemical, fluorescence intensity, high mannose 6-phosphate (AID 1220)
# Details: recombinant PMI enzyme, coupled fluorescence intensity; at 20 µM; stronger effect = higher value
# Chain of Mannose-6-phosphate isomerase (Homo sapiens) (P34949 whole entry, looked up): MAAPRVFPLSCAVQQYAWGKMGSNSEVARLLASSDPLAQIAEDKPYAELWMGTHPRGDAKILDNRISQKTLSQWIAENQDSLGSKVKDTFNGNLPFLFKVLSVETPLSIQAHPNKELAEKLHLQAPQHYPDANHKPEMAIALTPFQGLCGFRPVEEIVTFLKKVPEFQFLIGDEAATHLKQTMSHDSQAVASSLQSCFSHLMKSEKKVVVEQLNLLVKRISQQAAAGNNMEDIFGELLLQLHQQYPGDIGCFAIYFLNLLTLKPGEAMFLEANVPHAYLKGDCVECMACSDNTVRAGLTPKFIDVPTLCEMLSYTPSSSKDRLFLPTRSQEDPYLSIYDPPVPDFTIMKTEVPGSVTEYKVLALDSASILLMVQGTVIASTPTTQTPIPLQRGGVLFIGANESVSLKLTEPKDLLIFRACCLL
row,SMILES,inhibition
1,O=C(Cc1ccccc1[N+](=O)[O-])Nc1ccc2c(c1)OCO2,0%
2,COc1oc(-c2ccccc2C)nc1C(F)(F)F,1.8%
3,O=C(Oc1cccc2c(O)cccc12)c1ccccc1,23.5%
4,O=C(N/N=C\c1c(O)ccc2ccccc12)c1ccc(S(=O)(=O)N2CCCCC2)cc1,-8.7%
5,COc1cc(/C=C/C(=O)N2CCCc3ccccc32)cc(OC)c1OC,-12.4%
6,Cc1ccc(Cl)cc1NC(=O)C[n+]1ccc(Cc2ccc([N+](=O)[O-])cc2)cc1,55.3% (active)
7,CCOc1ccccc1N(CC(=O)NC1CCCCC1)C(=O)c1nsc(Cl)c1Cl,8.5%
8,O=C(C/C=N/OCc1ccc(Cl)cc1)c1cnc(-c2ccccc2)s1,13.5%
9,CC(=O)n1cc([C@@H]2C=C(C(=O)NCc3ccccc3)O[C@H](OCCCCO)C2)c2ccccc21,50.3% (active)
10,Cc1oc(C)c2c(=O)ccc3c(c12)OC(N)=C(C#N)C3c1ccccc1 (stereo not given),2.8%
11,C=CCOc1ccc(C=Nc2ccc(OC)cc2)c(O)c1,49%
12,CC(C)C(NC(=O)c1ccc(Br)cc1)C(=O)NC1=NCCS1 (stereo not given),-3%
13,O=C1c2ccccc2C(=O)N1c1cccc2cccnc12,-2.2%
14,O=[N+]([O-])c1ccc(N=Cc2ccc(Br)c([N+](=O)[O-])c2)cc1,7.8%
15,O=[N+]([O-])c1ccc(O)c(N=Cc2sc3ccccc3c2O)c1,25.4%
16,COc1ccc(-c2c(C)nn3c(N4CCC(C(=O)NCCN(C)C)CC4)cc(C)nc23)cc1OC,5.7%
17,CC(C(=O)OCC(=O)Nc1ccc(S(=O)(=O)N2CCCCC2)cc1)N1C(=O)c2ccccc2C1=O (stereo not given),7.2%
18,CC1CCCCN1C(=O)C12CCC(C)(C(=O)C1)C2(C)C (stereo not given),48.1%
19,Cc1cccc(NS(=O)(=O)c2ccc(Br)s2)n1,-4.4%
20,N#CC1=C(N)C(C#N)(C#N)C(c2ccc[nH]2)C2CCCC=C12 (stereo not given),35.1%
21,COc1ccc(NC(=O)CSCc2ccc(C)cc2)cc1,1.9%
22,COc1ccc(/C=N/NC(=O)c2nn(-c3ccc(Cl)cc3)c(=O)c3c(N)scc23)cc1,41.9%
23,COC1=C(c2ccccc2)C(=O)c2ccccc2C1=O,-57.4%
24,NC(=O)c1ccc(C(=O)c2ccc([N+](=O)[O-])cc2)cc1,-7.6%
25,CCn1c2ccccc2c2cc(NC(=O)N3CCOCC3)ccc21,20%

row,SMILES,inhibition
1,Cc1cc(C)c(S(=O)(=O)/N=C2/C=C(Sc3ncn[nH]3)C(=O)c3ccccc32)cc1C,90.3% (active)
2,Fc1ccc(CNC(=S)NC2CCCCC2)cc1,8.4%
3,CN(/N=C/c1ccc([N+](=O)[O-])o1)c1ccccc1,-3.1%
4,O=C(Oc1c(Cl)cc(Cl)c2cccnc12)N1CCOCC1,1.1%
5,COc1cccc(NC2=NC3(CCCCC3)N=C(N)N2)c1,-6.8%
6,Cc1c(Nc2ncnc3nc[nH]c23)c(=O)n(-c2ccccc2)n1C,1.1%
7,COc1ccc(CC(=O)N2CCN(c3ccccn3)CC2)cc1,8.3%
8,O=C(CNc1ccc2ccccc2c1)NNC1=NCCC1,52.9% (active)
9,Cc1ccc(C=Nc2ccc(N(C)C)cc2)o1,51.8% (active)
10,O=[N+]([O-])c1ccc2oc(C3CCCCC3)nc2c1,2.8%
11,COc1ccc2cc3cc(C(=O)NCCN4CCN(Cc5ccccc5)CC4)oc3nc2c1,-5.6%
12,O=C1c2ccccc2-c2onc3ccc(N4CCCC4)c1c23,62.6% (active)
13,O=C(CN1CCN(c2ccc(O)cc2)CC1)Nc1cc(S(=O)(=O)N2CCCC2)ccc1Cl,45.4%
14,CCOC(=O)C(Cc1ccccc1)c1ccnc2nc(N)nn12 (stereo not given),-9.3%
15,CC(C)CN(Cc1c(O)ccc2ccccc12)CC(C)C,68.8% (active)
16,CCCCc1nnc(NC(=O)CSc2nc(N)cc(=O)[nH]2)s1,51.1% (active)
17,Cc1ccccc1Nc1nnc(SCC(=O)NC(=O)Nc2ccc3c(c2)OCCO3)s1,3.7%
18,Cc1ccc(NC(=O)CCC(=O)N/N=C/c2cccs2)cc1,-0.5%
19,CCC(O)(C#CCN1CCCCC1)CC,-6.1%
20,Nc1ccc(C2=Nc3cccc4cccc(c34)N2)cc1,23.6%
21,O=C(CNc1cccc2ccccc12)N/N=C/c1ccc([N+](=O)[O-])cc1,18.1%
22,O=C1NC(=Nc2ccccc2)c2ccc([N+](=O)[O-])cc21,-7.3%
23,CCOC(=O)Cn1nc(C)n(-c2c(C)cccc2C)c1=O,8.1%
24,O=C(CCCCn1c(=O)c2ccccc2n(CC(=O)Nc2cccc(F)c2)c1=O)NCc1ccco1,9.4%
25,COc1ccc(-c2cn(-c3cccc(C)c3)c(=O)[nH]2)cc1OC,-94.8%
